These results are taken from ChEMBL document CHEMBL4513216, “Probing the Open Global Health Chemical Diversity Library for Multistage-Active Starting Points for Next-Generation Antimalarials” (ACS Infect Dis, 2020).

About 8,600 (12%) of roughly 69,000 compounds showed an effect of 50% or more. What follows is part of a selection rich in strong results, with near analogues and random picks from the rest.

The experiment deals with Plasmodium berghei. Briefly: Screen against P. berghei liver stage (PbLuc), transformed with Luciferase, at 10uM. In kind it is functional, HepG2. To be noted: tested at 10 uM.
On to `CCc1nc(CN2CC[C@@](O)(CCOC)[C@H](C)C2)cs1`, for which the INHIBITION is 0.868%. With `Cc1cnc(C(=O)N2C[C@H]3CN(Cc4cccs4)C[C@H]3C2)cn1` the figure was -18.2%; with `Cc1ccccc1NC(=O)N1CC[C@@H]2CN(CC(C)C)S(=O)(=O)[C@@H]2CC1`, -13.4%; with `Cc1nc(CN(CCS(C)(=O)=O)C(C)(C)C)no1`, 12.9%.

As to `c1cc(CN2CCN3C[C@H](Oc4cncnc4)C[C@H]3C2)ccn1`, the INHIBITION was -11.3%. With `COc1cc(CN2CCCC2)ccc1OC12CCCN(CC1)C2` (centres undefined) the figure was -14.7%; with `COCC(=O)N1CCC2(CC1)C(=O)N(Cc1cccnc1)CCN2C`, 43.2%. Then `CN(Cc1csc(-c2cccs2)n1)C(=O)CN1CCOC1=O`, with 55%. With `O=C1N(CC2CCCCC2)CCCC1(O)CN1CCc2[nH]ncc2C1` (centres undefined) the figure was 68.8%; with `Cn1ccc(CN2CCCC23CCNCC3)n1`, -12.1%; with `CCN1CC(c2ccccc2)CC2(CCN(Cc3ncc[nH]3)CC2)C1` (centres undefined), 42.1%.

`Cc1nc(CN(C)C2CCN(CC(=O)N3CCOCC3)C2)no1` (centres undefined): the INHIBITION is listed as 17.3%. Then `O=C1CC(NCc2ccccn2)CN1CCc1ccc(F)cc1` (centres undefined), with 17.8%; and `COCc1cncc2c1CCN(Cc1cccnc1)C2`, with 24.8%. With `Cc1nc(C)c(C)c(N2C[C@@H](CN3CCCN(C)CC3)[C@@H](CO)C2)n1` the figure was 15.5%; with `Cc1csc(N2CCN(C(=O)CCCNc3ncccn3)CC2)n1`, 26.4%. `CCCn1cnnc1CN(C)C(=O)C1CCCN(C2CCN(C)CC2)C1` (centres undefined): the INHIBITION came out at -21.3%.

`COCCNC(=O)[C@@H]1CC[C@@H]2[C@@H](CCN2c2ncc(F)cn2)O1`: the INHIBITION was 0.734%. On to `CC(=O)NCc1ccc(C(=O)Nc2ccc3c(c2)C(=O)NC3)cc1`, for which the INHIBITION is reported as -20%. Then `Cc1ccc2c(n1)N(C)CCN(C(=O)NC1CC1)C2`, with 1.28%; and `O=C(N1CCCC1)N1CCn2c(nnc2C2CCCN2)C1` (centres undefined), with 27.5%; and `O=C(NCC1CC1)C12CC(CN1Cc1nccs1)C2`, with 82.2%. With `CN(C)c1ncnc2c1CCN(CC1CCCC1)CC2` the figure was 38.1%; with `Cc1c[nH]nc1C1CCCN(C(=O)Cn2cccn2)C1` (centres undefined), 2.71%; with `Cn1cnc(S(=O)(=O)N2C[C@H]3CN(Cc4ccccn4)C[C@H]3C2)c1`, 76.4%.

On to `CN(C)CCCNCCC(Cc1ccccc1)C1CCOC(C)(C)C1` (centres undefined), for which the INHIBITION amounted to 56.7%. Then `Cc1cccc(C)c1Nc1noc2c1CN(C(=O)c1c[nH]nc1C)CC2`, with 18.34%; and `Cc1csc(Nc2cc(C3CCCCN3C)nc(C)n2)n1` (centres undefined), with 16.5%; and `O=C(c1cnccn1)N1CCCC2(COCCN(CC3CC3)C2)C1` (centres undefined), with 37%. With `Cc1ccsc1CN(C)CCc1scnc1C` the figure was 46.9%.

`CCC[C@H]1CN(CCS(C)(=O)=O)C[C@@H]1NC(=O)c1ccccc1F`: the INHIBITION is recorded as -30.2%. On to `CCOc1ccnc(N2CCN(C(=O)c3cnc[nH]3)CC2)n1`, for which the INHIBITION was 31.8%. Then `CCOC1CC2(CCN(C(=O)COC)CC2)c2cc(F)ccc21` (centres undefined), with 19.8%; and `CCc1ccc(C(=O)N2CCC(c3nncn3CC)CC2)s1`, with 9.14%; and `CC(=O)N1CCC2(C1)c1ccccc1S(=O)(=O)N2Cc1ccccc1` (centres undefined), with 6.72%. Then `Cc1ccc(OCC(C)NS(=O)(=O)N(C)C)cc1` (centres undefined), with 51.5%; and `c1csc(N2CCCN(c3ncnc4sccc34)CC2)n1`, with 66.8%; and `CSCc1nc(CCNC(=O)C(N)c2c(C)n[nH]c2C)cs1` (centres undefined), with 21.2%. On to `Cc1cccc(CN2CC[C@H]3OCC[C@@]3(C(=O)N3CCOCC3)C2)n1`, for which the INHIBITION is 12.6%. As to `CO[C@H]1CN(S(=O)(=O)c2ccccc2F)C[C@@]12CCCO2`, the INHIBITION is 3.48%. Then `O=c1c(-c2ccnc(N3CCCC[C@@H]3CO)n2)cnc2sccn12`, with 35.2%. Then `CC(Cc1cccc(Cl)c1)NC(=O)NCc1ncnn1C` (centres undefined), with 64.3%; and `CS(=O)(=O)N1C[C@H]2CC[C@@H](C1)N(Cc1cscn1)C2=O`, with 13.5%. Then `Cc1cc(C)cc(NCCC(=O)NC2CCN(C(=O)C3CC3)CC2)c1`, with -18.3%; and `Cc1cncc(CN2C[C@@H](O)[C@H](Oc3ccccc3)C2)c1`, with 51.5%.

Turning to `COCCCN1C(=O)CC[C@H]2CN(Cc3cc4ccccc4o3)CC[C@H]21`, the INHIBITION was found to be 73.9%.

Consider `CCc1csc(NC(=O)Nc2c(C)n[nH]c2C)n1`, for which the INHIBITION stood at -1.79%.

With `NC(=O)C1CCN(c2nc3nccc(-c4cccnc4)c3c(=O)[nH]2)CC1`, the INHIBITION was found to be 47.4%.

For `Cn1c(C2CCCN2C(=O)CN2CCCC2=O)nc2ccccc21` (centres undefined), the INHIBITION is reported as 24.7%. On to `CN(C)Cc1cc(-c2nccn2CCc2cccnc2)ccc1O`, for which the INHIBITION is recorded as 31.3%.

`Cn1nc(C(=O)NCc2ccc(F)cc2)c2c1CCS(=O)(=O)C2`: the INHIBITION came out at 21.7%. For `Cc1noc(C)c1CNCC1CNc2ccnn2C1` (centres undefined), the INHIBITION is 39.3%. As for `CCCc1n[nH]c(C2CN(C(=O)c3ccc(C)[nH]c3=O)CCO2)n1` (centres undefined), the INHIBITION worked out at 40.2%. For `N#Cc1ccc(C(=O)N2CC[C@H]3[C@H]2CCN3CC2CC2)cc1`, the INHIBITION amounted to 27.2%. For `COCCN1CCC(c2nc3ccc(NC(C)C)cn3n2)CC1`, the INHIBITION came out at 19.5%. With `CCn1cc(NC(=O)NCc2ccc(CN3CCOCC3)cc2)cn1` the figure was 30.2%; with `Cc1ncc(C(=O)NCCNc2ncnc3sccc23)s1`, 77.1%; with `c1coc(CN2C[C@@H]3OCCN(CCN4CCCC4)[C@@H]3C2)c1`, 36.4%. As to `Cn1nccc1C1CCN(CC(=O)NCC2CC2)CC1`, the INHIBITION is reported as 70.8%. With `CC(C)c1[nH]c2ncccc2c1CN1CCOCC1` the figure was -21.6%; with `COC(=O)c1sc2cccc(F)c2c1CNC(=O)C1CCCO1` (centres undefined), -1.37%. In the case of `COc1ccccc1CN1C[C@@H](F)[C@@H](OCc2nc3cnccc3[nH]2)C1`, the INHIBITION worked out at -25.2%. Then `CO[C@H]1CN(C(=O)c2ccc3oc(C)cc3c2)C[C@@]12CCCO2`, with 63.4%; and `Cc1ccc(CN(C)C(=O)CN2CC(n3cccn3)C2)o1`, with 28.4%.
